Assay results: PubChem BioAssay (NCATS)
“And” between values parts separate entries of the source, which are not always exact repeats. Equal entries are not always repeated. Records with an inconclusive call do not appear. The source made the active and inactive calls. Unless noted, calls come from the whole dose curve; as a rule, active = well fitted curve in the direction sought with a large enough effect; inconclusive = small, poorly fitted or top-dose-only effect, or another doubt; inactive = no such curve, though single readings can be large; an effect the other way counts as inactive or inconclusive.

Tests used:
[1] = Counterscreen qHTS for small molecule stabilizers of the endoplasmic reticulum resident proteome: GLuc-NoTag assay (AID 1508627); note: potency is the fitted concentration of half-maximal effect
Summary of the method: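 Counterscreen line: SH-SY5Y-GLuc-NoTag. Seed, 5 h; compound, 19 h; thapsigargin 100 nM, 4 h; 37C/5% CO2. Readout: secreted GLuc luminescence, coelenterazine 0.07x final, no lysis.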

[2] = biological target: Cytochrome P450 2D6 (Homo sapiens) (UniProt P10635); assay: Cytochrome P450 family 2 subfamily D member 6 (CYP2D6) small molecule antagonists: luciferase biochemical (cell-free) qHTS assay (AID 1645840; active = well fitted curve in the direction sought with a large enough effect in the repeat runs; an effect the other way counts as inactive or inconclusive; note: nearly all actives have a fitted effect of over 55% in size; note: potency is the fitted concentration of half-maximal effect)
Summary of the method: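 P450-Glo CYP2D6 system: proluciferin substrate converted by enzyme to luciferin, read by luminescence proportional to activity. Enzyme-substrate mix with compound 10 min at room temperature, then NADPH regeneration 1 h before detection reagent.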

[3] = biological target: Cytochrome P450 2C9 (Homo sapiens) (UniProt P11712); assay: Cytochrome P450 family 2 subfamily C member 9 (CYP2C9) small molecule antagonists: luciferase biochemical (cell-free) qHTS assay (AID 1645842; active = well fitted curve in the direction sought with a large enough effect in the repeat runs; an effect the other way counts as inactive or inconclusive; note: nearly all actives have a fitted effect of over 55% in size; note: potency is the fitted concentration of half-maximal effect)
Summary of the method: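 P450-Glo CYP2C9 system: proluciferin substrate with enzyme in mix containing 0.4% BSA, 10 min at room temperature, then NADPH regeneration solution added and incubated 1 h at 37C. Detection reagent stopped reaction; luminescence read after 20 min as RLU.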

Papain (Carica papaya) = Papain (Carica papaya) (UniProt P00784); assay: Primary qHTS assay for inhibitors of the protease papain (AID 1645873);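 note: papain turnover of Z-FR-AMC read as the AMC fluorescence gain over 10 min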; note: potency is the fitted concentration of half-maximal effect
[4] = biological target: N-terminal Xaa-Pro-Lys N-methyltransferase 1 (Homo sapiens) (UniProt Q9BV86); assay: Confirmatory qHTS for Inhibitors of N-terminal methyltransferase 1 (NTMT1): MTaseGlo Assay (AID 1645874);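 note: luminescence from SAH made as NTMT1 methylates SPKRIA peptide using SAM; series mostly up to about 100 µM; 0% = DMSO control and -100% = no-enzyme control; nearly all actives have a fitted effect of over 65% in size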
Summary of the method: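 Inhibition was derived from luminescence after SAH-to-ATP conversion, scaled between no-enzyme and DMSO wells, then fitted by 4-parameter Hill. Conditions: 125 nM NTMT1, 100 uM SAM, 1 uM SPKRIA, 30 min RT.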

[5] = Confirmatory qHTS for small molecule stabilizers of the endoplasmic reticulum resident proteome: Secreted ER Calcium Modulated Protein (SERCaMP) assay (AID 1508628); note: nearly all actives have a fitted effect of over 40% in size; note: potency is the fitted concentration of half-maximal effect
Summary of the method: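 Reporter secretion upon ER calcium depletion (100 nM thapsigargin, 4 h, 37C) is measured as medium luminescence with coelenterazine, after 16 h compound pretreatment of SH-SY5Y-GLuc-SERCaMP cells; primary at three concentrations up to 38.3 uM, follow-up at 11 (up to 76.6 uM).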

[6] = Primary qHTS for small molecule stabilizers of the endoplasmic reticulum resident proteome: Secreted ER Calcium Modulated Protein (SERCaMP) assay (AID 1508630); note: % is set by controls: 0 for no effect and ±100 for the full control effect
Summary of the method: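 The SH-SY5Y reporter protocol was run at 3 concentrations up to 38.3 uM (primary) or 11 concentrations (follow-up): 16 h compound, 100 nM thapsigargin for 4 h, then extracellular luciferase luminescence.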

[7] = Cell Viability qHTS for small molecule stabilizers of the endoplasmic reticulum resident proteome (AID 1508629); details: cell viability counter-screen, 100 nM thapsigargin for final 4 h;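 note: compound exposure about 46 h in total before the viability read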; note: potency is the fitted concentration of half-maximal effect;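 for max response: human SH-SY5Y neuroblastoma cells carrying the GLuc-SERCaMP reporter; % is set by controls: 0 for no effect and ±100 for the full control effect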
[8] = A High-Content qHTS Against Drug Library for the Identification of Small Molecules that Inhibit DYT1 Early Onset Primary Dystonia-Associated Cell Pathology (AID 1645839; calls by dose curve; note: series mostly up to about 46 µM)
Summary of the method: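 Cells were seeded and left for 24 h, then dosed with compound alongside tetracycline induction of mutant EGFP-TorsinA. They were incubated for 48 h, fixed in 4% paraformaldehyde, permeabilized and imaged for mislocalization (%pathology) and cell count.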

Sequence of Cytochrome P450 2D6 (Homo sapiens) (P10635 whole entry, looked up): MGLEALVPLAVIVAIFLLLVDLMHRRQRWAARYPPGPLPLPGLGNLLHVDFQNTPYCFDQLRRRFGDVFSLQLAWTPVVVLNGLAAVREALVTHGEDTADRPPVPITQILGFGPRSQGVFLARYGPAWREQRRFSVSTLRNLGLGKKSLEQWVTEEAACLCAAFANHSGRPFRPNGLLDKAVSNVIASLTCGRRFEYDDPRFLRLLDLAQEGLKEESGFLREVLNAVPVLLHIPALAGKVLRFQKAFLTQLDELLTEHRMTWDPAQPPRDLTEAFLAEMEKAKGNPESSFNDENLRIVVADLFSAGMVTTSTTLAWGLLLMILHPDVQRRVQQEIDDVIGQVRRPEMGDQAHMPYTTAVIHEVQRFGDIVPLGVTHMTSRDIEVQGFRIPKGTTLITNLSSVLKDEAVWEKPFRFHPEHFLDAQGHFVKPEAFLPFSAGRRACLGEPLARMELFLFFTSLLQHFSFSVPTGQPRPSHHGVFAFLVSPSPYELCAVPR
Sequence of Cytochrome P450 2C9 (Homo sapiens) (P11712 whole entry, looked up): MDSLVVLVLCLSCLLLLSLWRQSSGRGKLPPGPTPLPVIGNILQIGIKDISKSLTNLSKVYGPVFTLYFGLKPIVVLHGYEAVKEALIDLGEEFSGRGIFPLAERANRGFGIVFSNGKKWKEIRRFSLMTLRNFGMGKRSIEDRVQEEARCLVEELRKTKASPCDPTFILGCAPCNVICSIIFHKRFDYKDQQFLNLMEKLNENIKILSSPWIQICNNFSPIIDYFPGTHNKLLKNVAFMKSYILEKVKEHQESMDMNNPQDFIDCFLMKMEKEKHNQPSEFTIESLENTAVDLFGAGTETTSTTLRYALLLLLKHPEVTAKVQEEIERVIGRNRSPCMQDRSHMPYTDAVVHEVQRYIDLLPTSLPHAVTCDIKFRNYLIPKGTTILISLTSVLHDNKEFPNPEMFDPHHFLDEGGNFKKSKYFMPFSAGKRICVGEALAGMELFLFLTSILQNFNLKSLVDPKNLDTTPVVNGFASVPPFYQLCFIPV
Sequence of Papain (Carica papaya) (P00784 whole entry, looked up): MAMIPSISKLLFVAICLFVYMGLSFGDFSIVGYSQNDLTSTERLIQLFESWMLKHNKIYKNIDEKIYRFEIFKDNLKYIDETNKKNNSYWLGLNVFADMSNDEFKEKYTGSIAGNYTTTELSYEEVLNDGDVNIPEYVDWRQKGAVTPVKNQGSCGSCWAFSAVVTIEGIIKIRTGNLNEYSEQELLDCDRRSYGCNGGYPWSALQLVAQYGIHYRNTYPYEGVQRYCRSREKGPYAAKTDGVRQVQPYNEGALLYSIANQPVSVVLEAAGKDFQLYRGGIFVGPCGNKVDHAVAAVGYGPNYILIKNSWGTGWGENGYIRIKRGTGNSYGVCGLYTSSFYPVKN
Sequence of N-terminal Xaa-Pro-Lys N-methyltransferase 1 (Homo sapiens) (Q9BV86 whole entry, looked up): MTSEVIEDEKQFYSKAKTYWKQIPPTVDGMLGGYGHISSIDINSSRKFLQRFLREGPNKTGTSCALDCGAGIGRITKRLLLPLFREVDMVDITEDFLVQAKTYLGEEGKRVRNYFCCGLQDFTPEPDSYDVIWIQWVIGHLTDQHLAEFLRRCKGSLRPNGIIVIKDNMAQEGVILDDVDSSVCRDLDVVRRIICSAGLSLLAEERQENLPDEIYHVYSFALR

CN(C)CCC=C1c2ccccc2C=Cc2ccccc21
active: Potency [2] 3.89 µM and 8.49 µM
inactive: Potency [1] | Potency [3] | Potency (Papain (Carica papaya)) | outcome [4]

CCCNCC(O)COc1ccccc1C(=O)CCc1ccccc1 (stereo not drawn)
inactive: Potency [1] | Potency [5] | Potency [6] | Potency (Papain (Carica papaya))

Clc1ccc2c(c1)C(N1CCNCC1)=Nc1ccccc1O2
inactive: Potency [1] | Potency [5] | max response [7] -4.18% | Potency [6] | Potency [8] | Potency [3] | Potency (Papain (Carica papaya))
active: Potency [2] 4.36 µM

CN1CCC(=C2c3ccccc3CC(=O)c3sccc32)CC1
inactive: Potency [1] | max response [7] 19.1% | Potency [6] | Potency [8] | Potency [3] | Potency (Papain (Carica papaya))
active: Potency [5] 20 µM and 25.1 µM | Potency [2] 1.38 µM

CC(C)NCC(O)c1ccc(O)c(O)c1 (stereo not drawn)
inactive: Potency [5] | Potency [6] | Potency [3] | Potency (Papain (Carica papaya))

OCCN(CCO)c1nc(N2CCCCC2)c2nc(N(CCO)CCO)nc(N3CCCCC3)c2n1
inactive: Potency [1] | Potency [6] | Potency (Papain (Carica papaya))
active: Potency [5] 31.6 µM | Potency [2] 4.9 µM

CC(=O)OCC(CCn1cnc2cnc(N)nc21)COC(C)=O
inactive: Potency [6] | Potency [8] | Potency [2] | Potency [3] | Potency (Papain (Carica papaya))

Fc1ccc([C@@H]2CCNC[C@H]2COc2ccc3c(c2)OCO3)cc1
inactive: Potency [6]

CC(CCc1ccc(O)cc1)NCCc1ccc(O)c(O)c1 (stereo not drawn)
inactive: max response [7] 27% | Potency [3] | Potency (Papain (Carica papaya))
active: Potency [5] 31.6 µM and 39.8 µM and 50.1 µM

Nc1c2c(nc3ccccc13)CCCC2
active: Potency [2] 9.77 µM
inactive: Potency [6] | Potency [8] | Potency [3]

CCCCc1oc2ccccc2c1C(=O)c1cc(I)c(OCCN(CC)CC)c(I)c1
inactive: Potency [1] | Potency [5] | max response [7] 10.4% | Potency [6] | Potency (Papain (Carica papaya))

Cn1c(=O)c2c(ncn2C)n(C)c1=O
inactive: Potency [1] | Potency [5] | max response [7] 8.95% [middle of 5 runs] | Potency [6] | Potency [8] | Potency [2] | Potency [3] | Potency (Papain (Carica papaya))

CC1COc2c(N3CCN(C)CC3)c(F)cc3c(=O)c(C(=O)O)cn1c23 (stereo not drawn)
inactive: Potency [6] | Potency [8] | Potency [2] | Potency [3]

CS(=O)(=O)Nc1ccc([N+](=O)[O-])cc1Oc1ccccc1
active: Potency [3] 13.8 µM
inactive: Potency [6] | Potency [8] | Potency [2] | Potency (Papain (Carica papaya))

Cc1ccc(C(=O)Nc2ccc(S(=O)(=O)O)c3cc(S(=O)(=O)O)cc(S(=O)(=O)O)c23)cc1NC(=O)c1cccc(NC(=O)Nc2cccc(C(=O)Nc3cc(C(=O)Nc4ccc(S(=O)(=O)O)c5cc(S(=O)(=O)O)cc(S(=O)(=O)O)c45)ccc3C)c2)c1
inactive: Potency [6] | Potency [8] | Potency [2] | Potency [3]
active: Potency [5] 15.8 µM | Potency (Papain (Carica papaya)) 7.08 µM

CC1(C)O[C@H]2CC(=O)OC[C@]23[C@H]2CC[C@@]4(C)[C@H](c5ccoc5)OC(=O)[C@H]5O[C@]54[C@]2(C)C(=O)C[C@@H]13
inactive: Potency [6] | Potency [8] | Potency [2] | Potency [3]

C[C@@H]1CC(=O)NN=C1c1ccc(NN=C(C#N)C#N)cc1
active: Potency [1] 14.1 µM and 28.2 µM | Potency [5] 15.8 µM | Potency [3] 977 nM and 692 nM
inactive: max response [7] -18.7% | Potency [6] | Potency [8] | Potency [2]

COc1ccccc1OCCNCC(O)COc1cccc2[nH]c3ccccc3c12 (stereo not drawn)
active: Potency [1] 44.7 µM and 35.5 µM | Potency [7] 25.1 µM | Potency [2] 1.95 µM
inactive: Potency [5] | Potency [6] | Potency (Papain (Carica papaya))

CC(COc1ccccc1)N(CCCl)Cc1ccccc1 (stereo not drawn)
active: Potency [2] 0.723 µM | Potency [3] 12.1 µM
inactive: Potency [6] | Potency [8]

COc1ccc(CCN(C)CCCC(C#N)(c2ccc(OC)c(OC)c2)C(C)C)cc1OC (stereo not drawn)
inactive: Potency [1] | max response [7] -5.84% | Potency [6] | Potency [2]
active: Potency [5] 20 µM

CN1C2CCC1CC(OC(=O)C(CO)c1ccccc1)C2 (stereo not drawn)
active: Potency [5] 39.8 µM
inactive: max response [7] -15.7% and 13.4% | Potency [6]

Cc1ccccc1N1C(=O)c2cc(S(N)(=O)=O)c(Cl)cc2NC1C (stereo not drawn)
inactive: Potency [6] | Potency [8] | Potency [2] | Potency [3]

O=C(Nc1ccc([N+](=O)[O-])cc1Cl)c1cc(Cl)ccc1O
inactive: Potency [5] | Potency [6] | Potency (Papain (Carica papaya))
active: Potency [1] 3.98 µM | Potency [7] 5.01 µM | Potency [2] 13.5 µM | Potency [3] 4.77 µM

CS(=O)(=O)CCNCc1ccc(-c2ccc3ncnc(Nc4ccc(OCc5cccc(F)c5)c(Cl)c4)c3c2)o1
inactive: Potency [5] | Potency [6]

O=c1c(O)c(-c2ccc(O)c(O)c2)oc2cc(O)cc(O)c12
inactive: Potency [1] | max response [7] -19.3% and 6.63% and -20.3% | Potency [6] | Potency (Papain (Carica papaya))

CC12CC3CC(C)(C1)CC(N)(C3)C2
active: Potency [5] 11.2 µM and 39.8 µM
inactive: Potency [1] | max response [7] 23.1% | Potency [6] | Potency [2] | Potency (Papain (Carica papaya))
